# Measurements: article PMC7819943, “Rice protein-binding microarrays: a tool to detect cis-acting elements near promoter regions in rice”
# Over roughly 68,000 sequences, “fluorescence intensity (a.u.)” has its median near 9,100; the highest 2% begin near 16,000. The list comes from a sample in which the highest values are over-represented; it also holds similar and randomly drawn sequences.
# Target: OsWRKY34 (Oryza sativa, UniProt Q0JBA9 1-250)
# Test: protein-binding microarray (RPBM); PBS, 2% BSA, 51.3 ng/ul salmon testes DNA, 50 uM zinc acetate, 200 nM TF, 25 C, 1 h; high values mean tight binding
# Details: protein: recombinant; tags: N-terminal polyhistidine and DsRed monomer fusion (pET32a); label: CyDye5-dUTP incorporated in the synthesized complementary strand; 3' TTTTT single-stranded linker to array surface; dsDNA, one strand shown
# Summary of the method: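 An Axon 4000B scanner gave the binding signal as per-feature fluorescence intensity in arbitrary units. This followed washing of a custom Agilent array that had been incubated for 1 h at 25 °C with 200 nM protein in PBS, 2% BSA, salmon testes DNA and 50 µM zinc acetate. The proteins were transcription factors fused at the N-terminus to polyhistidine and DsRed, expressed in E. coli BL21-CodonPlus and purified on Ni–NTA.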
# Chain of OsWRKY34 (Q0JBA9 entry or part of it): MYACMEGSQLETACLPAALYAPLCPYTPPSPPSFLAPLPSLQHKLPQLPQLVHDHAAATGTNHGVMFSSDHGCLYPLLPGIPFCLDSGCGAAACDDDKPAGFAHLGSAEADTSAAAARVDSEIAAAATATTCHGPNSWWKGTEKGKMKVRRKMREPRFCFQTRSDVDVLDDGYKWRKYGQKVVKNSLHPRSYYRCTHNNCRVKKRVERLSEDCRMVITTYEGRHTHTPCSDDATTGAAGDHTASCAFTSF
row,Sequence,binding signal
1,TATTTTAATGTATGATGCCGTTGACTTTTTAACCAACGTTCGGAGTCACCTAGTGCAG,27000 fluorescence intensity (a.u.)
2,CGGGGAAGGAGAGGGGCGTTAGGGAGGAGGGGCGCACAGACGGAGTCACCTAGTGCAG,16800 fluorescence intensity (a.u.)
3,CCAATTCGCCATCCGTCTGTCGACCGCATCTTAATATCCGCGGAGTCACCTAGTGCAG,17400 fluorescence intensity (a.u.)
4,CACTAGTTTTAGTTACTAACTTATGGCTCTTGTGCTATCACGGAGTCACCTAGTGCAG,8070 fluorescence intensity (a.u.)
5,TGTTGTTTTGGTCTACAGTTGTCTTTTGAGTTGTTGTATTCGGAGTCACCTAGTGCAG,12200 fluorescence intensity (a.u.)
6,ACGCCTACAATGGTACTGTGTTTTTTTTATGATAGCGGTGCGGAGTCACCTAGTGCAG,8060 fluorescence intensity (a.u.)
7,CTCCAGCCGATATACATGCAGCCGCTGTCATCTTTTGTTCCGGAGTCACCTAGTGCAG,9100 fluorescence intensity (a.u.)
8,CTCTCTTTCTTCTTTGTGTCTTTGTTTCTTTTCTTTTTTCCGGAGTCACCTAGTGCAG,14700 fluorescence intensity (a.u.)
9,TCCAACTCACTTATCTCGTTTTCCGCGCACACGTTTTTTACGGAGTCACCTAGTGCAG,16500 fluorescence intensity (a.u.)
10,CGTGGGGTGGGATCGGAAGCAGTGGAGTTGTTTTTATTATCGGAGTCACCTAGTGCAG,16500 fluorescence intensity (a.u.)
11,ATGTGATTAAATGGAGGGTTTTCGGGGAGGGTTTTCGGGGCGGAGTCACCTAGTGCAG,24100 fluorescence intensity (a.u.)
12,TTCCTTTGTTTAGTTGTTTGTTTTACATTCCACTCTACTACGGAGTCACCTAGTGCAG,9220 fluorescence intensity (a.u.)
13,GGTGTTGGGTGTTTGTTCGTTGGTTCCGCTGCTGCTGTTGCGGAGTCACCTAGTGCAG,8180 fluorescence intensity (a.u.)
14,TGGTGGCGGCGGTGGCAGTGGTGGTGTTGGGATTGGGGTACGGAGTCACCTAGTGCAG,9230 fluorescence intensity (a.u.)
15,ATCGGTGGTGGTGGTGGTGGTGGCCATGAGTCTCGTTTGACGGAGTCACCTAGTGCAG,27500 fluorescence intensity (a.u.)
16,CACCATCCATGCATATGCATCTTGTAGTTATTGCTTGCTCCGGAGTCACCTAGTGCAG,9580 fluorescence intensity (a.u.)
17,ACACTTGGCATTAATCTAATTTAACTTTTTTTTCTTTATCCGGAGTCACCTAGTGCAG,8440 fluorescence intensity (a.u.)
18,GATGCCATTTTTAAACAATTCCATGCCTTGTTTCCATTTCCGGAGTCACCTAGTGCAG,13400 fluorescence intensity (a.u.)
19,CTGTTGTTCTGTATATTGTGGTGGGTGTTGATTTGCGGGTCGGAGTCACCTAGTGCAG,12800 fluorescence intensity (a.u.)
20,GGGGAGGTGGAGATGAGATGAGGCGGCGGGGTGGCGGTGGCGGAGTCACCTAGTGCAG,13700 fluorescence intensity (a.u.)
21,CACGTACGCCGCCGTGTCTCATCACGAGCTCGATCGTTTCCGGAGTCACCTAGTGCAG,8240 fluorescence intensity (a.u.)

row,Sequence,binding signal
1,CCGGGGCCGGCAGCGGCGGGCGGGCGGGCTCGAGCGGTGGCGGAGTCACCTAGTGCAG,9020 fluorescence intensity (a.u.)
2,ACATTAACTAAATGGTGGAGGGCAGGGGTTCGTCTTTCTTCGGAGTCACCTAGTGCAG,13600 fluorescence intensity (a.u.)
3,GACACTAATGTGTGTGAAGGGGAGATTGTTGAATGGTTCCCGGAGTCACCTAGTGCAG,65200 fluorescence intensity (a.u.)
4,AACCGAAATCACTTTGGCAGCATGTTTTCCTCTGTAACCACGGAGTCACCTAGTGCAG,9350 fluorescence intensity (a.u.)
5,AAGCTCCGATCCACAGCGCACCTCGAGCCCTACCTCCGATCGGAGTCACCTAGTGCAG,8940 fluorescence intensity (a.u.)
6,ATATATATATATATATATATATATATATATATAGGGACAGCGGAGTCACCTAGTGCAG,9530 fluorescence intensity (a.u.)
7,GTACTCCTGGTCCGCATCCACCGTCCATCCGCGTACCGCACGGAGTCACCTAGTGCAG,11000 fluorescence intensity (a.u.)
8,GTGGGTTTCTAGCATCATAGGGGTATTGTAGTAACTTCCTCGGAGTCACCTAGTGCAG,17400 fluorescence intensity (a.u.)
9,AACATTTATTTCCATATCTTCATATATGGTTCCATATGAACGGAGTCACCTAGTGCAG,8400 fluorescence intensity (a.u.)
10,GCCAAGCCTTTTTCTTCTACTCTTTTTGGCATGGAACTCACGGAGTCACCTAGTGCAG,8350 fluorescence intensity (a.u.)
11,CTACTCCCTCCATTTCGAAATGTTTGACACCGTTGACTTTCGGAGTCACCTAGTGCAG,13900 fluorescence intensity (a.u.)
12,ATAGCCAACTATTACTTTTAAATTATTTATAGTCAAATTTCGGAGTCACCTAGTGCAG,9190 fluorescence intensity (a.u.)
13,AGAGGAGAGGAGGGTTCAGATGTGGTGGGTCTATATAGCGCGGAGTCACCTAGTGCAG,9610 fluorescence intensity (a.u.)
14,ACCATTAACTTTTTCTTAATTCGTTTCACTATTTTTTTAACGGAGTCACCTAGTGCAG,9500 fluorescence intensity (a.u.)
15,GTTTTTCATATTTGACGATCAAACGGTGGTTTTAAAACTTCGGAGTCACCTAGTGCAG,8140 fluorescence intensity (a.u.)
16,CTAATCCTCCTGCTCCATCTCGATCCACATAACGATCCACCGGAGTCACCTAGTGCAG,8470 fluorescence intensity (a.u.)
17,TGGGTGGGGATGAAGTGTGGAAGTGGCATATCTTTATCCACGGAGTCACCTAGTGCAG,8320 fluorescence intensity (a.u.)
18,CGCCGTTTAGTTTTTACTAACGTTTGACCATTTTTCTTATCGGAGTCACCTAGTGCAG,11700 fluorescence intensity (a.u.)
19,ATGTTGCCCTTTGTTCTGCTGTTTCCTGGTTATATGGGATCGGAGTCACCTAGTGCAG,17500 fluorescence intensity (a.u.)
20,CCATCATATTTGACTATTTTCAGGTGTTAGTTTGGACGATCGGAGTCACCTAGTGCAG,9210 fluorescence intensity (a.u.)
21,GATCTCTCTCTCATCAGGACCCCGGCCTTAAGTTGTTTCTCGGAGTCACCTAGTGCAG,9120 fluorescence intensity (a.u.)

row,Sequence,binding signal
1,AGAACGAACAGTCAAACATATGCTAAAAAGTCAACGGTGTCGGAGTCACCTAGTGCAG,10200 fluorescence intensity (a.u.)
2,GCGATCTTCGCGGCTTCACCATCATACCTGCAACTGCAACCGGAGTCACCTAGTGCAG,8220 fluorescence intensity (a.u.)
3,GGGAATATTAGTGGGATGGGGATGAGGAATTGAGGAAGAACGGAGTCACCTAGTGCAG,13400 fluorescence intensity (a.u.)
4,TTTTTTTCTTTCCGTATCTTTTTCTTTTTTTGGTTTTTTACGGAGTCACCTAGTGCAG,8410 fluorescence intensity (a.u.)
5,TGGTTTGGTTACTGGTTTAGTGCTTGAATTAATGTGGCACCGGAGTCACCTAGTGCAG,18400 fluorescence intensity (a.u.)
6,TTACACATTTCTTTTTCATCACTGCTGATATGTTATCCTTCGGAGTCACCTAGTGCAG,9940 fluorescence intensity (a.u.)
7,TACGTTTCAGTTGTGCTTGTTCGGACCTTTCGATTTCTTTCGGAGTCACCTAGTGCAG,13900 fluorescence intensity (a.u.)
8,AATTAGTTTCTTGCTTCTTCTTTTTTCTTTTCTTTTTCATCGGAGTCACCTAGTGCAG,8210 fluorescence intensity (a.u.)
9,TCGCTGCTCTGCCCTTTTCCCTTTTTTTTTCTTTCTTCATCGGAGTCACCTAGTGCAG,10200 fluorescence intensity (a.u.)
10,GTTTGGCCATGGTGCCGTCGTTGTCTCGTTGATGCTTAGTCGGAGTCACCTAGTGCAG,10700 fluorescence intensity (a.u.)
11,TGCACCTGTTTGGCTTAGTACCAGTGCGCTACTGGTTTCACGGAGTCACCTAGTGCAG,9680 fluorescence intensity (a.u.)
12,GGGATGGGTAGGGGTGGGTTGTGCTGTATTATACTACACCCGGAGTCACCTAGTGCAG,19200 fluorescence intensity (a.u.)
13,CCGTGGTGGTACGCGCGCGCTGCGTACGTTTTTTTTTCTTCGGAGTCACCTAGTGCAG,9450 fluorescence intensity (a.u.)
14,GATACTCCCTCCATCCATAAATATTTGATGCCGTTGACTTCGGAGTCACCTAGTGCAG,12300 fluorescence intensity (a.u.)
15,CTTTTGCACTCGAGATATTTCATCAGTTCTTGCCATTTCACGGAGTCACCTAGTGCAG,16500 fluorescence intensity (a.u.)
16,GACTTTTCACGTAACGTTTGACCATTTATCTTATTTATAACGGAGTCACCTAGTGCAG,9970 fluorescence intensity (a.u.)
17,CTGGACGCGGTCCTGCACGACACATGCATCATCTCCTCAACGGAGTCACCTAGTGCAG,8570 fluorescence intensity (a.u.)
18,TCCTTCTCTGACTCTGTCTTGGCCATCCTATTCCTAGCTCCGGAGTCACCTAGTGCAG,10600 fluorescence intensity (a.u.)
19,AGAGTTCTTATCCTAGTTTTTCCAACTCACTTATCTCGTTCGGAGTCACCTAGTGCAG,10900 fluorescence intensity (a.u.)
20,TTTTCAACCTTATATTGTCATTGTCCGTCAACTTGGCTTGCGGAGTCACCTAGTGCAG,8970 fluorescence intensity (a.u.)
21,CAGTGTAGGGGAGAGAGAGAGAGAGTGGGGTAGAGGGATGCGGAGTCACCTAGTGCAG,8980 fluorescence intensity (a.u.)

row,Sequence,binding signal
1,TCAGTCATCGTAAATTATTGTGATTTTTTAGGGAGGGGTGCGGAGTCACCTAGTGCAG,9130 fluorescence intensity (a.u.)
2,TTGGGTGGAGGATTTGGAATTTGACCGGTTGACTTAGGGTCGGAGTCACCTAGTGCAG,11900 fluorescence intensity (a.u.)
3,GGGATGGATGTGCTGGGTTGGTGGCTGGTTGGCTGGCCGGCGGAGTCACCTAGTGCAG,11000 fluorescence intensity (a.u.)
4,CGCCGCCTTTGCCACTATCGCTCCCTCCTCCAGCCGGATCCGGAGTCACCTAGTGCAG,10600 fluorescence intensity (a.u.)
5,AAACCCTCTCTCTCTCTCTCTCTCACACACACACGCAAACCGGAGTCACCTAGTGCAG,10300 fluorescence intensity (a.u.)
6,CTCATTGTTGTTGTGTTGTTGCGTTTGGTTTGGTGTGCTCCGGAGTCACCTAGTGCAG,8510 fluorescence intensity (a.u.)
7,CTTATCTCATTTTATCTCGGTTTTTGTTAACTTGTTTTTTCGGAGTCACCTAGTGCAG,18200 fluorescence intensity (a.u.)
8,AACAATCACCTAGGCTAAATGTTACTTCCTCCGTTTCACACGGAGTCACCTAGTGCAG,9190 fluorescence intensity (a.u.)
9,GTACACCGAAAGAAACCAACTCGTGTCCATCCATCCGTCTCGGAGTCACCTAGTGCAG,8070 fluorescence intensity (a.u.)
10,GAATTATTAGGGAGAAAGGAGTTGCAGGGTGGGGATTGTTCGGAGTCACCTAGTGCAG,8330 fluorescence intensity (a.u.)
11,ATCCAACCCAACTCCCGTTGCTTTTTGTTGGACCCACTTGCGGAGTCACCTAGTGCAG,8110 fluorescence intensity (a.u.)
12,AAATTTATTGTTTGGCTGGAAGACGTGGGGTTTTAAGAGGCGGAGTCACCTAGTGCAG,8370 fluorescence intensity (a.u.)
13,AATGTATGACGCAGTTGACTTTGTGACAAACGTTTGACCTCGGAGTCACCTAGTGCAG,12300 fluorescence intensity (a.u.)
14,TAGCTCATTCATGCCTCCATCGGTTGACTTTTTTTTTCTACGGAGTCACCTAGTGCAG,20500 fluorescence intensity (a.u.)
15,GCCTGCTATTGTACCTGCTTTAATATAGCCAACCTACTATCGGAGTCACCTAGTGCAG,8330 fluorescence intensity (a.u.)
16,GCAGCTCTACTGTTTTCCGCTTCCATCTTCTTCCTTTCTTCGGAGTCACCTAGTGCAG,16700 fluorescence intensity (a.u.)
17,AGCCACAAATCCTTATTCGTTCAATTGTTTTTCTTCCTCTCGGAGTCACCTAGTGCAG,8140 fluorescence intensity (a.u.)
18,TGACCACCATTGCTGCTTCTGCTTCTTCTTGTATGTATACCGGAGTCACCTAGTGCAG,17200 fluorescence intensity (a.u.)
19,AAAATTTTATTTTTCATGTGTGGCTTATTGTCCTTTTTTGCGGAGTCACCTAGTGCAG,9470 fluorescence intensity (a.u.)
20,GGCATCCTACACTCTAGCTAGCCCACAGTCCGCTGCCGGCCGGAGTCACCTAGTGCAG,8790 fluorescence intensity (a.u.)
21,AAATGTTTGACACCGTTGATTTTTTAGCGCATGTTTGACCCGGAGTCACCTAGTGCAG,8840 fluorescence intensity (a.u.)
